# From PubChem
# RmlCD inh mix: RmlC/RmlD inhibition, mixture screen; RmlC/RmlD coupled enzyme inhibition, 384-well mixture HTS; inhibition, % at 5.5 µM; 0.39% of 110,000 active; in the data active = inhibition above about 30%, passing the limit was not always enough
# HIV RNase H inh-1: inhibitors of HIV-1 reverse transcriptase RNase H. 1.9% of 65,000 active. inhibition, % at 10 µM. RT-RNase H RNA/DNA duplex cleavage, fluorescence. AID 565. P04585; in the data active = inhibition above about 50%
# HIV RNase H inh-2: confirmation of HIV-1 reverse transcriptase RNase H inhibitors; shares compounds with HIV RNase H inh-1; Recombinant RT RNase H, fluorescent RNA/DNA duplex cleavage; inhibition, % at 10 µM; 39% of 1,000 active; AID 651; in the data active = inhibition above about 48%
# An asterisk follows results filed as active; ? = inconclusive; · = no result given. The sample as a whole holds a higher share of hits than the screen did.
SMILES,RmlCD inh mix,HIV RNase H inh-1,HIV RNase H inh-2
COc1ccc(-c2oc3ncn4nc(Cc5ccccc5)nc4c3c2-c2ccc(OC)cc2)cc1,84,26,·
Cc1ccc2oc3c(c(=O)c2c1)C(c1cccc(Br)c1)N(Cc1ccco1)C3=O (stereo not given),7,60*,?
CCC(C)(C)n1nnnc1C(c1cc(OC)ccc1OC)N1CCC(C(N)=O)CC1 (stereo not given),3,·,·
CCn1c(=O)cc(SCC(=O)N2CCN(c3ccccc3OC)CC2)c2ccccc21,-10,71*,9
CSc1nnc(-c2sccc2OCc2ccc(C)cc2)n1C,15,·,·
c1coc(-c2nc(-c3ccco3)c(-c3ccco3)nc2-c2ccco2)c1,-47,86*,-1
Cc1cc(NC(=O)c2cc3n(n2)C(C(F)(F)F)CC(c2ccco2)N3)n(-c2ccccc2)n1 (stereo not given),6,62*,44
CCN(CC)CCCNC(CC(=O)O)C(=O)O (stereo not given),·,-6,·
O=C(NCCc1ccccc1)c1cccnc1N1CCCCCC1,5,-9,·
O=c1c2cc(N3CCOCC3)ccc2[nH]c(=S)n1Cc1ccc(Cl)cc1,-21,·,·
COc1ccc(-c2nsc(SCC(=O)Nc3cc(C)on3)n2)cc1,6,84*,61*
CC1(C)Cc2c(sc3nc(SCC(=O)NCc4ccco4)n(-c4ccccc4)c(=O)c23)CS1,·,13,·
Cn1c(SCC(=O)Nc2ccc3c(c2)OCCO3)nnc1-c1ccccn1,11,-3,·
O=C(N[C@@H](Cc1ccc(O)cc1)C(=O)O)c1ccncc1,-16,·,·
CCC(c1nnnn1Cc1ccco1)N(CCc1ccccc1)Cc1cc2cc(C)ccc2[nH]c1=O (stereo not given),-4,61*,·
CCCNc1nc(C)cc(-c2cc(C(=O)Nc3ccccc3)on2)n1,4,·,·
Cc1ccc(NC(=O)c2cc(NC(=O)c3ccco3)ccc2N2CCOCC2)cc1,-4,10,·
CCN1CCN(c2ccc(-n3c(C)nc4c(cnn4-c4ccccc4Cl)c3=O)cc2)CC1,·,-16,·
COc1ccc(Cc2nnc3n2N=C(c2cc4ccccc4o2)CS3)cc1OC,-6,71*,47
CC(=O)NO,11,·,·
COCCCOc1ccnc(CS(=O)c2nc3ccccc3[nH]2)c1C (stereo not given),-6,·,·
CC(=O)NC(c1ccco1)c1ccc2cccnc2c1O (stereo not given),·,-6,·
Cc1cc(NC(=O)c2cccc(COc3ccc(Br)cc3)c2)no1,-12,1,·
c1ccc(Cn2nnc3c(NCC4CCCO4)ncnc32)cc1 (stereo not given),5,-31,·
CSCC[C@H](NC(=O)CCNC(C)=O)c1nc2ccccc2[nH]1,-15,·,·
SMILES,RmlCD inh mix,HIV RNase H inh-1,HIV RNase H inh-2
Cc1nnc2sc(-c3ccc(NC(=O)c4cccnc4)cc3)nn12,·,3,·
COC(=O)C(NS(C)(=O)=O)(c1c(C)[nH]c2ccccc12)C(F)(F)F (stereo not given),·,-6,·
CCN(CC)C(=O)c1cc2c(=O)n3ccccc3nc2s1,27,-17,·
COC(=O)c1cc(C)nc(N)c1C#N,28,·,·
COc1ccc2[nH]c(=O)c(CN(C3CCCCC3)C(c3nnnn3Cc3ccco3)C(C)C)cc2c1 (stereo not given),·,51*,55*
Cc1cccc(N2CCN(C(=O)c3cc4c(C)nc5ccccc5c4o3)CC2)c1C,·,-80,·
O=C1C(=O)N(CCCn2ccnc2)C(c2cccnc2)/C1=C(/O)c1ccc(Cl)cc1 (stereo not given),·,-5,·
Cn1c2ccccc2c2cnn(CC(=O)N3CCN(c4ncccn4)CC3)c(=O)c21,·,-3,·
COc1ccc(S(=O)(=O)Nc2ccccc2C(F)(F)F)cc1,8,-16,·
CN1CCN(Cc2oc(CO)cc(=O)c2O)CC1,-14,·,·
CCCOc1c(OC)cccc1C1CC(=O)Nc2cc(OC)c(OC)c(OC)c21 (stereo not given),-16,66*,35
COc1ccc(-c2c3c([nH]c(=S)c2C#N)CCC3)cc1,12,81*,25
N#Cc1c(N)nc2c(c1-c1cccnc1)CCCCC2,-10,-13,·
CCC(Oc1ccccc1)C(=O)Nc1ccc(-c2nnc(-c3ccco3)o2)cc1 (stereo not given),-20,11,·
O=C(O)C1=C[C@H](c2cccs2)C[C@H](OCc2ccc(CO)cc2)O1,28,·,·
CCOC(=O)C1=C(C)NC(=O)NC1/C(C)=C/c1ccccc1 (stereo not given),9,-21,·
CCOc1cc(C2CC(=O)N3CN(C4CCCCC4)CSC3=C2C#N)ccc1O (stereo not given),-11,79*,72*
CC(=O)NC(C)C(=O)OCc1ccc(Cl)cc1Cl (stereo not given),·,-8,·
COc1cc(N=c2ssnc2Cl)cc(OC)c1OC,12,91*,76*
Cc1cc2nn(-c3cccc4ccccc34)nc2cc1N,-33,67*,22
Cc1ccc(Br)cc1S(=O)(=O)N1CCN(c2ccccc2)CC1,3,-11,·
C=CCSc1nc2c(c(=O)[nH]c(=O)n2C)n1C(C)C,-7,76*,59*
COc1cc(C)c(S(=O)(=O)n2ccc(C)n2)cc1C,5,-93,·
O=c1c2ccccc2nc2n1C(CSCc1ccc(Cl)cc1Cl)CS2 (stereo not given),-15,·,·
Cc1ccc(Cn2ccc(=O)c(OCc3c(Cl)cccc3Cl)c2C)cc1,29,·,·
SMILES,RmlCD inh mix,HIV RNase H inh-1,HIV RNase H inh-2
COc1cc(-c2nn3c(COc4ccccc4)nnc3s2)cc(OC)c1OC,-22,71*,29
CCOc1cc2[nH]c(=O)n(CCC(=O)NCCc3ccccc3)c(=O)c2cc1OCC,5,64*,·
O=C1C2ON(c3ccccc3)C(c3cccnc3)C2C(=O)N1c1ccccc1 (stereo not given),6,3,·
CCN(CC)CCCN1C(=O)c2oc3ccccc3c(=O)c2C1c1cccs1 (stereo not given),-13,·,·
C[C@H]1CCC[C@@]2(O[C@@H](CCO)C[C@@H](O)[C@@H]2O)O1,20,·,·
COCCCn1c(C)nc2c(c1=O)c1nc3ccccc3nc1n2CCc1ccccc1,-21,-17,·
CCN(CC)CCCN1C(=O)C(O)=C(C(=O)c2cccs2)C1c1ccccn1 (stereo not given),·,-9,·
Cc1cc(C)c2oc(-c3ccc(Cl)c(NC(=O)c4ccc(C#N)cc4F)c3)nc2c1,·,90*,73*
CN(C(=O)c1coc(=O)c2ccccc12)c1ccc(F)cc1,·,72*,33
Cc1ccc(OC2=NS(=O)(=O)c3ccccc32)cc1,-14,·,·
COc1ccc(OC)c(NS(=O)(=O)Cc2ccccc2)c1,·,77*,?
CCOc1ccc(-c2nnc(N(CC)C(=O)C3CCC3)s2)cc1,-15,66*,1
CC(=O)NC(CCS(C)(=O)=O)C(=O)Nc1ccc(F)cc1Cl (stereo not given),·,-3,·
CCOc1ccc2oc(-c3ccccc3)c(C(=O)O)c2c1,26,-7,·
COc1ccc(C2SCC(=O)Nc3c2c(C)nn3-c2ccccc2)cc1 (stereo not given),13,·,·
COC(=O)C1=C(C(=O)OC)[C@@H]2Nc3ccccc3[C@@]23C[C@@H](C(=O)OC)N(C(=O)COCc2ccccc2)C3=N1,9,·,·
COC(=O)CSC1=NS(=O)(=O)c2ccccc21,-4,66*,-2
COc1ccc(S(=O)(=O)Nc2cc(C(C)C)c(O)cc2C)cc1,-18,-6,·
COc1ccccc1Cn1c2nc3ccccc3nc2c2c(=O)n(CC(C)C)cnc21,·,-5,·
O=c1c2ccccc2sn1-c1cc(S(=O)(=O)N2CCOCC2)ccc1N1CCOCC1,9,95*,61*
